For 40 molecules, Potency results are on record in PubChem BioAssay (NCATS).

Results filed as inconclusive are left out. Where a call stands in place of a potency, no number is given. Active and inactive are the calls of the source. The call rests on the fitted dose curve; in most records, active means well fitted cell-killing curve with a large enough effect; inconclusive means small, poorly fitted or top-dose-only effect, or effect the other way; inactive means no such curve, though single readings can be large or run the other way.
Potency means the concentration at half of the fitted maximal effect.

The test can be described thus: Quantitative High-Throughput drug screen in 47 multiple myeloma cell lines against the NCATS MIPE library collection: XG1_PLB cell viability assay (AID 1919866). Further: nearly all actives have a fitted effect of over 35% in size. To be noted: CellTiter-Glo ATP, 48 h; series mostly up to 45.8 µM. An excerpt:
PI: Beverly A. Mock Ph.D.
Laboratory of Cancer Biology and Genetics,
Center for Cancer Research, National Cancer Institute,
National Institute of Health, Bethesda, Maryland
Drug resistance and disease progression are common in multiple myeloma (MM) patients, underscoring the need for new therapeutic combinations. […] We hypothesized that effective combinations would reduce MYC expression and enhance p16 activity. […] These preclinical data identify potentially useful drug combinations for evaluation in drug-resistant MM and reveal potential mechanisms of combined drug sensitivity.
Described herein is the primary MIPE qHTS used to cherrypick compounds. Validated compounds were then further tested for potential synergistic activiy.
[1] Peat TJ, Gaikwad SM, Dubois W, Gyabaah-Kessie N, Zhang S, Gorjifard S, Phyo Z, Andres M, Hughitt VK, Simpson RM, Miller MA, Girvin AT, Taylor A, Williams D, D'Antonio N, Zhang Y, Rajagopalan A, Flietner E, Wilson K, Zhang X, Shinn P, Klumpp-Thomas C, McKnight C, Itkin Z, Chen L, Kazandijian D, Zhang J, Michalowski AM, Simmons JK, Keats J, Thomas CJ, Mock BA. Drug combinations identified by high-throughput screening promote cell cycle transition and upregulate Smad pathways in myeloma. Cancer Lett. 2023 Aug 1;568:216284. doi: 10.1016/j.canlet.2023.216284. Epub 2023 Jun 24. PMID: 37356470; PMCID: PMC10408729.
SEQUENCE No. (e.g., 1, 2, 3, etc.); […] (e.g., Cells, Incubation, Reagent, etc.); VALUE and DESCRIPTION.
1; Cells; 5 uL; white, solid bottom 1536-well Greiner assay plate.
2; Compounds; 23 nL; Kalypsis pin tool (Wako USA) equipped with a 1536-well pin head to transfer to the assay plates.
3; Incubation; 48 hours; 37C incubation.
4; Reagent;5uL; CellTiter Glo (Promega).
5; Detector; 425V; Luminescence; Viewlux PerkinElmer.
NOTES (numbers refer to Sequence numbers above)
1. The cell-based screening methods employed in this study were like those previously published. Briefly, the corresponding myeloma cell lines were screened in 1,536-well plates with 500 cells, 5-uL per well for inhibition of cell viability (assessed by measuring ATP levels with CellTiterGlo).
2. NCATS MIPE 4.0 library of approved and investigational drugs were added using the Kalypsis pin tool. Wells treated with DMSO only for 100% viability and media only for 0% viability were used as controls.
3. The assay plates were covered and incubated for 48 hours in a 37C, 5% CO2 incubator with controlled humidity.
4. After 48 hours, CellTilter-GloTM luminescent substrate mix (Promega) reagent was added to the assay plate and plates we incubated for 5 min at room temperature.
5. Signal was measured as median relative luminescence units on a ViewLux (PerkinElmer) multiplate reader.
[1] Heske CM, Davis MI, Baumgart JT, Wilson K, Gormally MV, Chen L, Zhang X, Ceribelli M, Duveau DY, Guha R, Ferrer M, Arnaldez FI, Ji J, Tran HL, Zhang Y, Mendoza A, Helman LJ, Thomas CJ. Matrix Screen Identifies Synergistic Combination of PARP Inhibitors and Nicotinamide Phosphoribosyltransferase (NAMPT) Inhibitors in Ewing Sarcoma. Clin Cancer Res. 2017 Dec 1;23(23):7301-7311. doi: 10.1158/1078-0432.CCR-17-1121. Epub 2017 Sep 12. PMID: 28899971; PMCID: PMC6636827.
On to `S=c1nc[nH]c2nc[nH]c12`, for which the Potency is 1.66 µM (active). For the molecule `CNC[C@@H](O)[C@@H](O)[C@H](O)[C@H](O)CO`, the Potency entry is “inactive”.

With `CCC(C)(Oc1ccc(C2(c3ccc(OC(C)(CC)C(=O)O)cc3)CCCCC2)cc1)C(=O)O` (stereo not given), the Potency entry was “inactive”.

Regarding `NCCCCNCCCN`, the Potency is 20.9 µM (active). Turning to `Cc1cccc(C)c1OCC(=O)N[C@@H](Cc1ccccc1)[C@@H](O)C[C@H](Cc1ccccc1)NC(=O)[C@H](C(C)C)N1CCCNC1=O`, the Potency was 20.9 µM (active).

As for `NNc1nncc2ccccc12`, the Potency entry is “inactive”. With `CCN(CC)C(=S)SSC(=S)N(CC)CC`, the Potency was 0.001 µM (active). `Cc1cc(Cl)ccc1OCCCC(=O)NO`: the Potency is 1.05 µM (active).

For `C=CCc1cc(OC)c(O)c(C(=O)NCCO)c1`, the Potency result was “inactive”.

Take `CCN(CC)CCOc1ccc(Cc2ccccc2)cc1`: the Potency entry was “inactive”. Consider `Nc1ncn([C@H]2C[C@H](O)[C@@H](CO)O2)c(=O)n1`, for which the Potency was 0.264 µM (active). Regarding `O=C(O)c1cccnc1Nc1cccc(C(F)(F)F)c1`, the Potency entry is “inactive”. As to `Cc1cc(C2CCCCC2)n(O)c(=O)c1`, the Potency is 8.33 µM (active). For `Cc1ncc([N+](=O)[O-])n1CC(C)O` (stereo not given) the value was 10.5 µM (active); for `O=c1oc2cc(O)ccc2s1`, “inactive”. `N=C(N)c1ccc2cc(OC(=O)c3ccc(N=C(N)N)cc3)ccc2c1`: the Potency entry is “inactive”.

On to `CC(C)C[C@H](NC(=O)[C@H](Cc1ccccc1)NC(=O)c1cnccn1)B(O)O`, for which the Potency was 0.0105 µM (active). For `CCN(CCO)CCCC(C)Nc1ccnc2cc(Cl)ccc12` (stereo not given) the value was “inactive”; for `Cc1cc2c(s1)Nc1ccccc1N=C2N1CCN(C)CC1`, “inactive”; for `COc1cc2c(N3CCN(C(=O)Nc4ccc(OC(C)C)cc4)CC3)ncnc2cc1OCCCN1CCCCC1`, 13.2 µM (active).

As for `CCCCCCCCCCCCCCCCCCCCCCO`, the Potency entry was “inactive”. Consider `CC(C)(S)[C@@H](N)C(=O)O`, for which the Potency result is “inactive”. With `Clc1ccc(C(Cn2ccnc2)OCc2ccc(Sc3ccccc3)cc2)c(Cl)c1` (stereo not given), the Potency was 23.5 µM (active). For `Cc1cccc(C#Cc2ccccc2)n1` the value was 14.8 µM (active). Consider `NS(=O)(=O)c1cc(C(=O)O)c(NCc2ccco2)cc1Cl`, for which the Potency entry is “inactive”. For `CCOC(=O)C(C)Oc1cccc2c(=O)n(CC(=O)Nc3ccc4c(c3)OCCO4)ccc12` (stereo not given), the Potency entry was “inactive”. With `O=C(NC(Cc1cc(=O)[nH]c2ccccc12)C(=O)O)c1ccc(Cl)cc1` (stereo not given), the Potency is 23.5 µM (active). Consider `Cn1c(NCCN(CCO)CCCc2ccc([N+](=O)[O-])cc2)cc(=O)n(C)c1=O`, for which the Potency is 26.4 µM (active). For `O=C(O)c1cn(-c2ccc(F)cc2)c2cc(N3CCNCC3)c(F)cc2c1=O`, the Potency result was “inactive”. Turning to `CC(=O)O[C@H]1C(=O)[C@@]2(C)C([C@H](OC(=O)c3ccccc3)[C@]3(O)C[C@H](OC(=O)[C@H](O)[C@@H](NC(=O)c4ccccc4)c4ccccc4)C(C)=C1C3(C)C)[C@]1(OC(C)=O)CO[C@@H]1C[C@@H]2O` (stereo not given in full), the Potency result is “inactive”.

On to `CC1=C(C)C(=O)C(C(CCCCCC(=O)O)c2ccccc2)=C(C)C1=O` (stereo not given), for which the Potency entry is “inactive”. Turning to `COC(=O)C1=C(C)NC(C)=C(C(=O)OC(C)C)C1c1cccc2nonc12` (stereo not given), the Potency was 11.8 µM (active). On to `Nc1ccn([C@@H]2O[C@H](CO)[C@@H](O)C2O)c(=O)n1` (stereo not given in full), for which the Potency result was “inactive”. On to `CCCc1cc(=O)[nH]c(=S)[nH]1`, for which the Potency entry is “inactive”. Consider `Cc1cc(=O)c2c(O)c3c(O)cc(=O)c4c3c3c(cc(O)c1c23)C(C)(C)C=4O`, for which the Potency is 1.05 µM (active).

Consider `CC(=O)N1CCN(c2ccc(OC[C@H]3CO[C@](Cn4ccnc4)(c4ccc(Cl)cc4Cl)O3)cc2)CC1`, for which the Potency is 13.2 µM (active). For the molecule `CCCCN(CCCC)CCC(O)c1cc2c(Cl)cc(Cl)cc2c2cc(C(F)(F)F)ccc12` (stereo not given), the Potency is 18.7 µM (active). Turning to `CCOc1cc(CC(=O)N[C@@H](CC(C)C)c2ccccc2N2CCCCC2)ccc1C(=O)O`, the Potency entry was “inactive”. For `CC(S)C(=O)NCC(=O)O` (stereo not given) the value was “inactive”. In the case of `Cc1c(C(=O)NN2CCCCC2)nn(-c2ccc(Cl)cc2Cl)c1-c1ccc(Cl)cc1`, the Potency was 26.4 µM (active).
